Mcl1 Noxa PPI – Mcl-1/Noxa binding inhibitors, primary screen, biochemical, TR-FRET, 1536-well | Induced myeloid leukemia cell differentiation protein Mcl-1 (Homo sapiens), Q07820 | TR-FRET Mcl-1/Noxa peptide binding, 2 h | inhibition, % at 21.7 µM | hit rate 1.5% among 220,000 | AID 1022, 2008;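 active = compounds that cut the protein-peptide binding signal by more than 50% relative to plate controls in a single-dose test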;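 also: His-tagged Mcl-1 with rhodamine Noxa BH3 peptide and terbium anti-His antibody; 0% = Mcl-1 plus Noxa peptide wells and 100% = peptide-only wells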
eIF4E 4G PPI – eIF4E–eIF4G protein interaction inhibitors, primary screen, biochemical, uHTS, TR-FRET, eIF4GI fragment; Eukaryotic translation initiation factor 4E (Mus musculus) + Eukaryotic translation …; TR-FRET eIF4E-eIF4GI(517-606) binding, 2 h; inhibition, % at 21.7 µM; hit rate 0.37% among 220,000;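 active = inhibition above about 30%, limit read from the data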;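 also: 0% = full FRET control wells and 100% = background wells lacking eIF4GI fragment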
14-3-3 Bad PPI – inhibitors of 14-3-3 zeta/Bad binding, primary screen, biochemical, TR-FRET, bovine 14-3-3 zeta | 14-3-3 protein zeta/delta (Bos taurus), P63103 | TR-FRET 14-3-3zeta/Dy647-pBad peptide displacement, 1 h | inhibition, % at 21.7 µM | hit rate 0.71% among 220,000;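 active = inhibition above about 70%, limit read from the data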;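 also: 0% = full 14-3-3 plus peptide FRET controls and 100% = background without 14-3-3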
Target sequence (P63103 whole entry, looked up): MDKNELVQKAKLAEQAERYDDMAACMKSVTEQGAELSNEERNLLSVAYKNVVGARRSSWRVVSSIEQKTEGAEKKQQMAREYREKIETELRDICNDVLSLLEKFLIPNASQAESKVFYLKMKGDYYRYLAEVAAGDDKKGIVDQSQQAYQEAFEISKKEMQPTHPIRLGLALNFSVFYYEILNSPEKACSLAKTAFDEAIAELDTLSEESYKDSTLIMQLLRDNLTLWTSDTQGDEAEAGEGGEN
Bim-Mcl-1 – inhibitors of Bim peptide binding to Mcl-1, primary screen, biochemical, bead-based flow cytometry, multiplex | Induced myeloid leukemia cell differentiation protein Mcl-1 (Homo sapiens), Q07820 | Bim peptide-Mcl-1 binding | inhibition, % at 10 µM | hit rate 0.1% among 190,000; in the data active = inhibition above about 40%;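 also: 0% = no compound tracer wells and 100% = peptide blocker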
Mcl1 Bid PPI – Mcl-1/Bid binding inhibitors, primary screen, biochemical, TR-FRET, 1536-well; Induced myeloid leukemia cell differentiation protein Mcl-1 (Homo sapiens), Q07820; TR-FRET Mcl-1/Bid-Dy647 peptide binding; inhibition, % at 21.7 µM; hit rate 0.97% among 220,000; AID 1021, 2008;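 active = compounds that cut the binding signal by more than half at the single screening dose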;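 also: His-tagged Mcl-1 with europium anti-His antibody binding Bid BH3 peptide; 0% = Mcl-1 plus peptide wells and 100% = peptide-only wells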
Pf gamet viab – late stage P. falciparum gametocyte viability inhibitors, primary screen, ATP luminescence, HTS. P. falciparum stage V gametocytes, 24 h. inhibition, % at 10.9 µM. AID 743093, 2013. hit rate 0.065% among 150,000;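 active = inhibition above the mean plus 3 SD of compounds within the control limits, set per campaign, cut at about 38% in these data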;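 also: 0% = DMSO wells and 100% = medium only without gametocytes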
An asterisk follows results filed as active; . = no result shown; [ ] = another dose, or the depositor's remark. Rows were chosen to be rich in hits. Some 2.7% of all compounds tested hit in one or more screens of this group.

SMILES	Mcl1 Noxa PPI	eIF4E 4G PPI	14-3-3 Bad PPI	Bim-Mcl-1	Mcl1 Bid PPI	Pf gamet viab
COc1ccc2c(c1)c(=O)oc1cc(OCC(=O)N3CCC(C)CC3)ccc12	36	9	7	0	2	.
CCOc1cc(S(=O)(=O)Nc2ccccc2CC)ccc1Cl	56*	-4	-9	-1	9	13
CCC(=O)c1ccc(OCC(O)Cn2nc(C)c(Br)c2C)cc1 (configuration not stated)	.	.	.	.	.	-5
O=C1COc2ccc(N3C(=O)C=CC3=O)cc2N1	57*	2	-1	-3	-35	.
C=CCC[C@H](Cc1ccc(F)cc1)C(=O)OC[C@H](Cc1c[nH]c2ccccc12)NC(=O)[C@@H](CC=C)CC(=O)NCCO	.	.	.	.	.	0
CSc1nc(=S)c2[nH]c(=S)[nH]c2[nH]1	51*	19	16	.	-61	.
Cc1ccc2cc(/C=N/NC(=O)CN3CCOCC3)c(Cl)nc2c1	6	0	0	0	74*	.
O=c1cc(CN2CCN(Cc3ccccc3)CC2)c2cc(Cl)ccc2o1	11	11	4	1	-11	.
C/C(N)=C(/C#N)C(=O)COC(=O)c1ccccc1Oc1ccccc1	8	3	0	0	-12	-6
CC(=O)Nc1ccc(S(=O)(=O)NC2(C(F)(F)F)C(=O)Nc3c2c(=O)[nH]c(=O)n3Cc2ccco2)cc1 (configuration not stated)	56*	1	4	-7	-39	-4
O=C1NC(c2ccc3c(c2)OCO3)Oc2ccccc21 (configuration not stated)	10	37*[fluorescence artefact?]	15	0	-22	.
O=C(O)c1ccc(S(=O)(=O)Nc2ccc(O)c(Sc3nc4ccccc4s3)c2)cc1	51*	2	12	0	-46	20
CC1=C(C)C(=O)N(c2ccccn2)C1=O	17	-5	-11	0	-18	-11
CCOc1ccccc1Nc1nc(-c2sc(NC(=O)c3ccccc3)nc2C)cs1	31	-17	40	-1	-46	.
Cc1ccc(C(=O)OC/C(O)=C(\C#N)c2nc3ccccc3[nH]2)cc1S(=O)(=O)N1CCOCC1	-18	-5	-2	-2	-28	7
N#C/C(=C(/O)COC(=O)CCc1ccc(S(=O)(=O)N2CCOCC2)cc1)c1nc2ccccc2[nH]1	62*	-20	-7	3	-24	-4
CCN(CC)c1ccc(/C=N/Nc2cccc(C)c2)c(O)c1	40	5	2	17	79*	2
COc1nc(OC)nc(N2CCC(C(=O)NCc3cccs3)CC2)n1	-8	4	84*	-1	-40	3
Cc1ccc2nc(NC(=O)c3ccc4ncsc4c3)sc2c1	49	-14	29	-2	30	.
Cc1ccc(C(=O)NC2(C(F)(F)F)N=C3SCCN3C2=O)cc1 (configuration not stated)	-3	10	74*	0	-23	14
O=C(Nc1nc2ccccc2s1)C1CCN(S(=O)(=O)c2cc([N+](=O)[O-])ccc2Cl)CC1	48	13	40	.	-45	7
NC(=O)C1(N2CCCCC2)CCN(C(=S)Nc2ccc(F)c(Cl)c2)CC1	-22	0	0	-4	-15	.
CCC(=O)Nc1cc(-c2cc3ccccc3oc2=O)ccc1OC	-10	-6	-10	0	-30	.

Source: PubChem
